# Screens: PubChem, Johns Hopkins Ion Channel Center
# KCNQ2 inh – inhibitors of rat KCNQ2 potassium channel. AID 2156. B-score at 10 µM. 1.1% of 310,000 active. CHO-K1 KCNQ2, FluxOR thallium flux, 20 min; active compounds read low. O88943;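 active = fluorescence ratio B-score at most minus 3 library SDs, with starting brightness B-score within 2 library SDs, cut at about -5.5 in these data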
# KCNQ2 pot – enhances the rat KCNQ2 potassium channel; 0.54% of 310,000 active; O88943; B-score at 10 µM; CHO-K1 KCNQ2, FluxOR thallium flux fluorescence; active compounds read high;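 active = fluorescence ratio B-score at least 3 SD of library B-scores, with initial fluorescence B-score within 3 of them, cut at about 5.3 in these data; same plate scores as AID 2156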;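 also: B-score of peak minus minimum over baseline fluorescence ratio after K+ and Tl+ stimulus; positive B-score means potentiation of KCNQ2 with more thallium influx and brighter signal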
# Kir21 confirm – confirmation of mouse Kir2.1 potassium channel inhibitors. Tl flux remaining, % of negative control (active compounds read low), % at 10 µM. Kir2.1-expressing cells, FluxOR thallium flux fluorescence; active compounds read low. shares compounds with KCNQ2 pot. 41% of 2,300 active;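 active = Primary-screen hit whose thallium flux fell at least 3 control SD below untreated wells in both duplicates, with normal baseline fluorescence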;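 also: 0% = blank wells without stimulus and 100% = stimulated no-compound controls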
# Target sequence (P35561 whole entry, looked up): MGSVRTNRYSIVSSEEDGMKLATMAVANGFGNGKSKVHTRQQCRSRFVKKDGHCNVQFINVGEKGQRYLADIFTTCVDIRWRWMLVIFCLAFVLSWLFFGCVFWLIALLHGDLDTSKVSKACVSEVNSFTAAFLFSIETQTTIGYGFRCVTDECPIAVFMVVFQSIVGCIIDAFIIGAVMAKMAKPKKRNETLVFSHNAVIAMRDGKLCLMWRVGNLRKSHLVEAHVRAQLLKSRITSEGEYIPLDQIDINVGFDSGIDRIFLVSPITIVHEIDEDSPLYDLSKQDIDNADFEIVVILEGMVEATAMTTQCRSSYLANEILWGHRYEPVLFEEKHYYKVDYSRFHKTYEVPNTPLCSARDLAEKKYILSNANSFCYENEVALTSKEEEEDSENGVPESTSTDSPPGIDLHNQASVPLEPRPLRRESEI
# HEK293 Tl flux – counter-screen for Kir2.1 inhibitors: effect in parental HEK293 cells | shares compounds with KCNQ2 pot | FluxOR thallium flux fluorescence; 0% = unstimulated blank wells | FluxOR signal as % of negative control (100 = no effect), % at 10 µM | 19% of 2,300 active | AID 2105;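 active = dye signal at least 3 control SD above or below untreated wells in both duplicates, raw fluorescence within 3, either direction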;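 also: percent is based on the flux ratio of peak minus minimum fluorescence over baseline F0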
# CHO-K1 Tl ctr – alters thallium flux in parental CHO-K1 cells, KCNQ2 counter-screen. shares compounds with KCNQ2 pot. FluxOR thallium flux fluorescence; zero = vehicle mean+3SD, 100% = vehicle-minus-blank window. activity increase over 3SD of controls, % at 10 µM. 43% of 1,200 active. AID 2282;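 active = signal rise of at least 3 SD above the untreated control mean, in both duplicate wells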;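 also: counter screen of KCNQ2 potentiator hits so any rise reflects channel-independent effects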
# KCNQ1 sel pot – human KCNQ1 counter-target activity of KCNQ2 potentiators. shares compounds with KCNQ2 pot. CHO KCNQ1 stable, FluxOR thallium flux fluorescence; beyond 3SD, as % of vehicle-control signal. activation over 3SD threshold, % at 10 µM. 28% of 1,200 active;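 active = fluorescence ratio rise of at least 3 SD of vehicle wells above their mean, in both replicate wells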;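 also: 0% = vehicle mean plus 3 SD and 100% = vehicle minus unstimulated blank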
# KCNQ2 pot confirm – confirmation of rat KCNQ2 potassium channel potentiators; shares compounds with KCNQ2 pot; CHO-KCNQ2 cells, FluxOR thallium flux fluorescence; potentiation, less the hit threshold, % at 10 µM; 68% of 1,200 active; AID 2287;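 active = fluorescence ratio rising 3 SD or more over the vehicle control mean in both replicates, plus primary screen hit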;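 also: peak minus minimum thallium fluorescence divided by baseline after K/Tl stimulus; 0% = vehicle mean plus 3 SD and 100% = vehicle minus unstimulated blank difference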
# Kir21 spec – mouse Kir2.1 off-target activity of KCNQ2 potentiators; AID 2345; 2% of 1,200 active; shares compounds with KCNQ2 pot; activity over 3SD threshold, % at 10 µM; HEK293 Kir2.1, FluxOR thallium flux fluorescence;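 active = fluorescence ratio rise of at least 3 SD above the vehicle-control mean, seen in both replicates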;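 also: 0% = vehicle mean plus 3 SD and 100% = vehicle minus no-stimulus blank window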
# KCNQ2 W236L pot – potentiates the retigabine-insensitive rat KCNQ2 W236L mutant channel. shares compounds with KCNQ2 pot. CHO KCNQ2-W236L, automated patch clamp current. current increase over 3SD of negative controls (%), active compounds read high, % at 25 µM. 10% of 940 active. AID 2558;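 active = current increase at least 3 SD of the untreated controls above them in both duplicate recordings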
# The depositor's hits bear a star; i = inactive; . = no result shown. Sampled rows, rich in hits. Any-hit rate of the full collection: about 1.6%.
SMILES,KCNQ2 inh,KCNQ2 pot,Kir21 confirm,HEK293 Tl flux,others
CCCC(c1nnnn1CS(=O)(=O)c1ccc(C)cc1)N1CCN(c2ccc(F)cc2)CC1 (configuration not stated),i,.,.,.,
COc1ccccc1OCCCOc1c(Cl)cc(C)cc1Cl,i,0.23,.,.,
Cc1ccc(C(=O)NC(C)c2ccc(C)c(C)c2)s1 (configuration not stated),i,12*,i,i,CHO-K1 Tl ctr=-2.8;KCNQ1 sel pot=30.3*;KCNQ2 pot confirm=27.4*;Kir21 spec=-45.9;KCNQ2 W236L pot=i
CCOCCCNC(=O)c1ccc(-n2c(=S)[nH]c3ccccc3c2=O)cc1,i,.,.,.,
COC(=O)c1ccc(C)c(NS(=O)(=O)c2cn(C)nc2C)c1,i,0.04,.,.,
Cc1cc(C)nc(SCCCNCc2ccc(Br)cc2)n1,i,0.38,45.0%*,i,
O=C(Nc1cc(S(=O)(=O)N2CCOCC2)ccc1N1CCCC1)c1cccnc1Cl,i,.,.,.,
CCc1nnc(NC(=O)C2CCCN2C(=O)Nc2ccccc2)s1 (configuration not stated),i,.,.,.,
Cc1cc(OCC(O)CN2CCc3ccccc3C2)cc(C(C)C)c1 (configuration not stated),i,.,53.0%*,i,
CCOC(=O)C1(CCOc2ccccc2)CCN(Cc2ccc(O)cc2)CC1,i,1.58,.,.,
O=S(=O)(Nc1ncccn1)c1ccc(NC(=S)N2CCN(Cc3ccc(F)cc3Cl)CC2)cc1,i,.,.,.,
CN(CC(=O)Nc1ccc(F)cc1)C(=O)COC(=O)COc1ccc(C#N)cc1,i,1.01,.,.,
CC(=O)N(Cc1ccccc1C)c1cccc(C)c1C,i,0.69,.,.,
COc1cc(CNCCN2CCOCC2)ccc1OCc1ccc(Cl)cc1,i,0.08,.,.,
Cc1sc(N2CCN(S(=O)(=O)c3ccc4c(c3)NC(=O)CO4)CC2)nc1-c1ccccc1,i,.,.,.,
CC1=NNC(=O)C1CCC(=O)N/N=C/C=C/c1ccccc1 (configuration not stated),i,0.85,.,.,
COc1cc2cc(CN(Cc3cccnc3)C(=O)Nc3ccccc3F)c(=O)[nH]c2cc1OC,i,0.89,.,.,
Cc1cc(Cl)c(S(=O)(=O)N2CCCCCC2)cc1OCC(=O)NC1CCCCC1,i,25.2*,i,129.5%*,CHO-K1 Tl ctr=-0.6;KCNQ1 sel pot=-14.1;KCNQ2 pot confirm=163.7*;Kir21 spec=-33.1;KCNQ2 W236L pot=i
Cc1cccc(C)c1NC(=O)c1sccc1SCc1cccc(C(F)(F)F)c1,i,.,.,.,
N#Cc1ccc(-c2nc3ccc(Br)cc3c(=O)n2O)cc1,i,4.23,.,.,
CCN(CC1COc2ccccc2O1)C(=S)Nc1ccccc1 (configuration not stated),i,1.41,.,.,
CSc1ccc(NC(=O)NCCCN2CCC(Cc3ccccc3)CC2)cc1,i,.,63.5%*,i,
CCOc1cc(CNCc2ccncc2)cc(Br)c1OCc1ccc(F)cc1,i,.,i,i,
CC(C)(C)c1ccc(OCC(=O)NCc2ccco2)c(Br)c1,i,5.4*,i,i,CHO-K1 Tl ctr=-10.7;KCNQ1 sel pot=-13.1;KCNQ2 pot confirm=4.0*;Kir21 spec=-36.0;KCNQ2 W236L pot=i
Cn1c(NCc2c(O)ccc3ccccc23)nc2ccccc21,i,.,.,.,
